# Source: PubChem BioAssay AID2551 (National Center for Advancing Translational Sciences (NCATS), 2010)
# The campaign covered roughly 310,000 compounds. About 17,000 (5.5%) were called active. Not shown: some 11% with an inconclusive outcome. The entries come from a sample that favours actives as a whole. Values without a mark were called inactive. Calls follow the shape of the dose curve; as a rule, active = well fitted inhibition curve with a large enough effect; inconclusive = small, poorly fitted or top-dose-only effect, or effect the other way; inactive = no such curve, though single readings can be large or run the other way.
# Biological target: Nuclear receptor ROR-gamma (Mus musculus) (UniProt P51450)
# Sequence (P51450 whole entry, looked up): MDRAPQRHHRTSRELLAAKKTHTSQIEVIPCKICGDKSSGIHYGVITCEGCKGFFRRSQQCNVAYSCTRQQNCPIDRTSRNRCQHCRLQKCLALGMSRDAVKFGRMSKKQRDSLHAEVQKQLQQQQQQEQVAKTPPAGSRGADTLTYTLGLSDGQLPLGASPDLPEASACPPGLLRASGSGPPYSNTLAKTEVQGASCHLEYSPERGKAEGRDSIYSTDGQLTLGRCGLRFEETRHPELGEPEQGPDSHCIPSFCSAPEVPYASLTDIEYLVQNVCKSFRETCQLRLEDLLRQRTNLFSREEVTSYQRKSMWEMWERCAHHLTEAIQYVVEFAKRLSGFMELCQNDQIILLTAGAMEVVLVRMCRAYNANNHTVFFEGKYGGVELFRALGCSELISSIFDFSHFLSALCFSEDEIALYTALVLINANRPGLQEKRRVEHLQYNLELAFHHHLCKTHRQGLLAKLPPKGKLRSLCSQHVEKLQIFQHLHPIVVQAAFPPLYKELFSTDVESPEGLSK
# Experiment: qHTS for inhibitors of ROR gamma transcriptional activity; also: nearly all actives have a fitted effect of over 60% in size
# Details: Drosophila S2 Gal4-RORgamma UAS-luciferase reporter, 20 h; series mostly up to 53.6 µM; activity change, negative = inhibition: at the top concentration
# From the text: NIH Molecular Libraries Probe Production Network [MLPCN] NIH Chemical Genomics Center [NCGC] MLPCN Grant: R03 DA026211-01 Assay Provider: Dan Littman, New York University Assay Overview: The retinoic acid-related orphan receptor (ROR) gamma is a transcription factor that has a central role in the differentiation of Th17 cells, a subset of T helper cells that secrete the inflammatory cytokines IL-17, IL-17F, and IL-22. Th17 cells have been implicated in graft versus host disease, autoimmune disease and asthma. ROR gamma is induced in naive T helper cells in the presence of TGF-beta combined with IL-6, IL-21, or IL-23, and thereafter directs the expression of the Th17 lineage cytokines. To study the mechanism of action of ROR gamma, an insect cell-based assay was screened. This Drosophila Schneider cell line was stably transfected with two vectors: a gene expressing a fusion of the Gal4 DNA binding domain and ROR gamma transactivation domain under the control of the metallothionine promoter and a Photinus luciferase reporter regulated by the Gal4 binding site enhancer, UAS. […] Small molecule inhibitors of ROR gamma activity are detected by a decrease in luciferase reporter activity.
# Assay Protocol Summary: For screening, 600 cells in 4 uL/well were dispensed into white solid 1536-well plates (Grenier) using a solenoid-based dispenser. Following transfer of 23 nL compound or DMSO vehicle by a pin tool, the plates were incubated 1 hr at ambient temperature, and 1 uL/well copper sulfate (700 uM final concentration) was added. The plates were centrifuged 15 s at 1000 RPM and incubated 20 hr at ambient temperature. After addition of 1.5 uL Photinus luciferase detection reagent, the plates were incubated 10 min at ambient temperature and then read by an ViewLux (Perkin Elmer) to detect luminescence. Keywords: NIH Roadmap, MLPCN, MLI, MLSMR, qHTS, NCGC, qHTS, nuclear hormone receptor, retinoic acid-related orphan receptor, ROR gamma
# % is scaled to controls: 0 for no effect and ±100 for the full control effect; potency is read from the fitted curve at half-maximal effect.
Structure (SMILES),"activity change, negative = inhibition [%]",Potency
O=C(N/N=C/c1c(O)n(C2CC2)c(=S)[nH]c1=O)c1ccccc1,,14.1 µM (active)
CC(C)(c1ccc(OC[C@@H]2CO2)cc1)c1ccc(OC[C@H]2CO2)cc1,-11.2,
CC[C@]1(O)C(=O)OCc2c1cc1n(c2=O)Cc2cc3ccccc3nc2-1,,inactive
COc1cccc(-c2nc3ccc(N4CCN(C)CC4)cc3[nH]2)c1,,1.12 µM (active)
O=[N+]([O-])c1ccc(Cl)c(Cl)c1,7.3,
O=C(Nc1cccc(F)c1)N1CC[C@@]2(CCCN(C(=O)Oc3ccccc3)C2)C1,-0.0221,
CCN(CC)c1nc(C)cc(OP(=S)(OC)OC)n1,11.2,
COC(=O)c1ccc2[se]c(CC3CCCCC3)c(I)c2c1,14.9,
CC(=O)OC1C2CCC3C1(CC(O)[C@@]1(O)[C@@H](CC(O)C1(C)C)[C@]3(C)O)C[C@@]2(C)O (some centres undefined),23.2,
Cn1c(O)c(C=NCCCC(=O)O)c(=O)n(C)c1=O,11.3,
CCN1C[C@]2(COC)C(O)C[C@H](OC)[C@@]34C5C[C@]6(O)C(OC)C(O)[C@](OC(C)=O)(C5C6OC(=O)c5ccccc5)C(C(OC)C23)C14 (some centres undefined),-0.118,
Cn1c(O)c(C=NCCN2CCNCC2)c(=O)n(C)c1=O,21,
COc1cccc(OC)c1C(=O)NC(=S)N1C[C@H]2C[C@H](C1)c1cccc(=O)n1C2,-0.303,
CC(=C1C(=O)c2ccccc2C1=O)N1CCN(CCN=Cc2c(O)n(C)c(=O)n(C)c2=O)CC1,,7.08 µM (active)
CC[C@H]1CN2CCc3cc(OC)c(OC)cc3[C@@H]2C[C@@H]1C[C@H]1NCCc2cc(OC)c(OC)cc21,,1.26 µM (active)
N[C@H](Cc1o[nH]c(=O)c1Cl)C(=O)O,1.57,
CN1CCN(C(=O)O[C@@H]2c3nccnc3C(=O)N2c2ccc(Cl)cn2)CC1,-16.6,
COc1cccc(C(=O)N2C[C@H]3C[C@@H](C2)c2cccc(=O)n2C3)c1,-18.3,
CC(C)(O)c1[se]c2ccccc2c1I,-2.25,
CCCCC#N,1.58,
COC1CC(OC2CC[C@@]3(C=O)C4CC[C@]5(C)C(C6=CC(=O)OC6)CC[C@@]5(O)C4CC[C@]3(O)C2)OC(C)C1O (some centres undefined),1.32,
Cc1ccc(-n2c(O)c(C=NCC3CCCO3)c(=O)[nH]c2=O)c(C)c1 (centres undefined),1.05,
O=C(NC(=S)N1C[C@H]2C[C@H](C1)c1cccc(=O)n1C2)c1ccc(F)cc1,,11.2 µM (active)
CN1CCN(c2cc(N3CCNCC3)ccc2[N+](=O)[O-])CC1,15,
